Assay results as given in PubChem BioAssay AID1259422 (The Scripps Research Institute Molecular Screening Center, 2018).
The whole screen tested about 640,000 compounds, of which about 9,300 (1.5%) were called active. No stated cut-off is given here; in the data, active means inhibition above about 32%; inactive means the rest. This excerpt belongs to a sample that is enriched for actives.

Test: TEAD-YAP interaction inhibition, primary screen, TEAD-YAP interaction inhibitor project, luminescence, HEK-TIYL cells (AID 1259422);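 further: 0% = median of test compound wells and 100% = reference inhibitor wells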
Details: TEAD-Gal4/YAP UAS-luciferase luminescence, at 9.12 µM, hits give high values

Compound	inhibition
O=C(Nc1ccc(F)cc1)c1cc(-c2ccncc2)nc2ccccc12	-1.35% (inactive)
C=CCNC(=O)Cn1cnc2c([nH]c3ccc(C)cc32)c1=O	3.72% (inactive)
O=C(CNc1cccc(Br)c1)Nc1ccccc1C(=O)Nc1ccccc1	2.84% (inactive)
C=CCNC(=O)C1CCCN(S(=O)(=O)c2ccc(F)cc2)C1 (stereo not given)	1.52% (inactive)
CC(=O)c1ccc(OCC(=O)Nc2c(F)c(F)cc(F)c2F)cc1	-0.14% (inactive)
CC(C)(C)c1ccc(CSc2nc3ccc(NC(=O)c4ccccc4)cc3s2)cc1	2.44% (inactive)
CCOc1ccc(S(=O)(=O)Nc2cc(C)cc(C)c2)cc1	-1.15% (inactive)
Cc1cccc(NC(c2cccc(F)c2)c2ccc3ccc(C)nc3c2O)n1 (stereo not given)	1.53% (inactive)
O=C1CCCN1CCCNc1nc(Nc2ccc(-n3ccnc3)cc2)nc2c1ncn2CCN1CCCC1=O	4.85% (inactive)
Cc1cc(NC(=O)CSc2nc3cc4c(cc3cc2C#N)OCCO4)no1	2.38% (inactive)
Cn1cc(-c2cc(Nc3ccc(N4CCOCC4)cn3)ncc2Cl)cn1	38.9% (active)
Cc1ccnc(NC(c2ccccc2Cl)c2ccc3cccnc3c2O)c1 (stereo not given)	77.9% (active)
CC(=O)Nc1ccc(-c2nc(-c3ccccc3)c3cc(C)ccc3n2)cc1	7.4% (inactive)
COc1ccc(CCNc2nc(Nc3ccc(-n4ccnc4)cc3)nc3c2ncn3-c2ccsc2)cc1	65.1% (active)
CCOC(=O)C1=C(C)N(c2ccc(C)cc2)C(=O)/C1=C\c1ccc(OC)cc1	-0.27% (inactive)
O=C(N/N=C/c1ccc([N+](=O)[O-])o1)c1ccc(Cl)cc1Cl	44.6% (active)
O=[N+]([O-])c1ccc(-c2csc(=NCc3cccnc3)n2-c2ccccc2)cc1	-0.76% (inactive)
CCOc1ccc(C2=CC(c3cc(OC)c(OC)c(OC)c3)n3ncnc3N2)cc1 (stereo not given)	66.9% (active)
O=C(c1ccc2nc3ccc(Cl)cc3c(=O)n2c1)N1CCN(c2ccccc2)CC1	5.05% (inactive)
CCCN1CC=C2C(C1)C(c1cccc(C(F)(F)F)c1)C(C#N)=C(N)C2(C#N)C#N (stereo not given)	-14.9% (inactive)

Compound	inhibition
CCCOc1ccc(/C=N/NC(=O)OC)c(O)c1	-15.8% (inactive)
CC(=O)NCCCc1ccc(-c2csc(N)n2)cc1	56.7% (active)
CCN(CC)S(=O)(=O)c1ccc2nc(NC(=O)CC(C)C)sc2c1	42.2% (active)
COc1ccc(Cl)cc1NC(=O)c1cnc(N2CCN(c3ncccn3)CC2)c2ccccc12	12.9% (inactive)
S=c1[nH]c(-c2ccc(Cl)cc2)cn1-c1cccc(Cl)c1	-6.64% (inactive)
O=C1CCCC2=C1C(c1ccccc1[N+](=O)[O-])C1=C(CCCC1=O)O2	-1.3% (inactive)
Cc1nc(NC(=O)c2ccc3c(c2)CCCC3)sc1C	53.4% (active)
Oc1c(C(c2ccc(F)cc2)N2CCOCC2)sc2ncnn12 (stereo not given)	-3.52% (inactive)
CCOCCOC(=O)COc1ccc2c(C)cc(=O)oc2c1	3.62% (inactive)
Cc1cc(/C=C2\C(=N)N3N=C(S(C)(=O)=O)SC3=NC2=O)c(C)n1-c1ccc(F)cc1	4.07% (inactive)
COc1ccc(Nc2nc3nonc3nc2Nc2ccc(OC)cc2OC)c(OC)c1	-7.35% (inactive)
COc1ccc(/C=C/C(=O)NCCOc2ccc(Cl)cc2)cc1OC	-6.87% (inactive)
O=C1Cc2cc(Nc3cc(Nc4ccccn4)c(C(F)(F)F)cn3)ccc2N1	22.7% (inactive)
OCCNCCCOc1ccc(I)cc1	15.9% (inactive)
O=C(CCCN1CCc2ccccc2C(O)(c2ccccc2)C1)c1ccc(F)cc1 (stereo not given)	-4.26% (inactive)
COc1ccc(OCC(=O)c2ccc(F)cc2)c(C#N)c1	-65.6% (inactive)
O=C(O)CCN1C(=O)/C(=C\c2ccc(C(=O)O)cc2)SC1=S	-5.44% (inactive)
CC(=O)NC(NC(C)=O)c1cccnc1	-0.95% (inactive)
CC(C)N(C)C1CCN(S(=O)(=O)c2cccc([N+](=O)[O-])c2)CC1	-1.4% (inactive)
O=C(NCc1ccccc1)C1CC12CCN(Cc1ccsc1)CC2 (stereo not given)	50.1% (active)
